PubChem BioAssay AID485344 (National Center for Advancing Translational Sciences (NCATS), 2010)
Where “and” joins values, the source holds several entries; their conditions need not be identical. Identical values can stand only once. The whole screen tested about 340,000 compounds, of which about 6,900 (2%) were called active. Rule as the data show it: active = inhibition above about 30%; inactive = below that, where a call was filed. Only a selection was taken, and actives are over-represented in it overall. More than one record can exist for a structure, and the calls need not agree.

Target: D(2) dopamine receptor (Homo sapiens) (UniProt P14416)
Assay: HTS Assay for Allosteric Antagonists of the Human D2 Dopamine Receptor: Primary Screen for Antagonists; also: 0% is about no effect
Settings: HEK293 TREx D2 cells, calcium flux, dopamine EC80; at 10 µM; stronger effect = higher value
Procedure, shortened: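 HEK293 T-REx D2 cells, tet-induced, calcium dye no-wash. Cpd pintool add, 180 s kinetic, then EC80 DA, 180 s kinetic. Ca flux read.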

D(2) dopamine receptor (Homo sapiens), sequence (P14416 whole entry, looked up): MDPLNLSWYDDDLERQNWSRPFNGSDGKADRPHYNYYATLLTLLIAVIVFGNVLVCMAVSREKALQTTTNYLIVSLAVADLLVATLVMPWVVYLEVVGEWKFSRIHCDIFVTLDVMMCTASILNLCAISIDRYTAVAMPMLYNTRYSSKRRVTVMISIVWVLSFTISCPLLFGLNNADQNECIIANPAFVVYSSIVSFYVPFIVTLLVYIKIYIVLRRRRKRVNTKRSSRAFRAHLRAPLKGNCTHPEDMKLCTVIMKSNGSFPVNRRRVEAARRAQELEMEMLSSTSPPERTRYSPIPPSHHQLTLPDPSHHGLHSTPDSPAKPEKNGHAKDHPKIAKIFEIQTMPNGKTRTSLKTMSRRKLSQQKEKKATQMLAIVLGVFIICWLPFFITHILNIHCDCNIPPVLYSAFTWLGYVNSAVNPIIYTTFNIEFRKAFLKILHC

Compound	inhibition
Cn1c(=O)c(=O)n(C)c2cc(S(=O)(=O)NCCN3CCN(c4ccccc4F)CC3)ccc21	42.8% (active)
CCN1CCCC1CNc1ncnc2c1[nH]c1ccc(F)cc12 (centres undefined)	39.5% (active)
O=C(Nc1ccccc1)Nc1nc2ccccc2s1	38.1% (active)
O=C(CCCn1c(=O)[nH]c2cc(Cl)ccc2c1=O)NCCN1CCN(c2ccccc2)CC1	81.3% (active)
COc1ccccc1-c1oc2ccccc2c1C#CCCCCO	13.9% (inactive)
CC(C)c1ccc2c(c1)c(SC(C)(C)C)c(CC(C)(C)C(=O)O)n2Cc1ccc(Cl)cc1	6.19% (inactive) and 47.1% (active)
O=C(CCNC(=O)c1ccccc1Cl)NCc1ccco1	-26.5% (inactive)
S=C(Nc1ccc(Br)cc1Cl)NC1CCN(Cc2ccccc2)CC1	70.2% (active)
Cc1ccc(S(=O)(=O)N(C)CC(=O)OCC(=O)Nc2ccccc2)cc1	-5.35% (inactive)
CC(C)CCN1CCN=C1N(C)C	8.98% (inactive)
COc1cc(/C=C/C(=O)N2CCc3ccccc3C2)cc(OC)c1OC	-15.7% (inactive)
OCC1(CCOc2ccccc2)CCN(Cc2cn[nH]c2-c2ccccc2)CC1	-12.6% (inactive)
CC1Cc2ccccc2N1S(=O)(=O)c1cccc(C(=O)NCC(c2ccco2)N2CCCC2)c1 (centres undefined)	-15% (inactive)
O=S(=O)(c1ccccc1)N1CCC(c2ccccc2)CC1	0.0462% (inactive)
COc1ccc(NC(=O)c2sc(N)nc2-c2ccccc2)cc1	-6.34% (inactive)
Nn1c(SCC(=O)NC(=O)NC2CCCC2)nnc1-c1ccccc1F	88.5% (active)
CC(C)CN(C(=O)CSc1nncn1C)C1CCS(=O)(=O)C1 (centres undefined)	-28.1% (inactive)
Cc1ccc(C)c(OCC(=O)NNC(=O)C2CCC2)c1	-10.9% (inactive)
COc1cc(-c2nnn(CC(=O)NCc3ccccc3)n2)cc(OC)c1OC	-2.02% (inactive)
N#CCc1ccc(OC(=O)c2cccnc2)cc1	0.882% (inactive)
c1ccc(CC2CCN(c3nc4ccccc4n4cnnc34)CC2)cc1	37.6% (active)
CCN(CC(=O)Nc1cc(Cl)ccc1C)C(=O)CSCc1ccc(C)cc1	-3.18% (inactive)

Compound	inhibition
Cc1ccc(C(=O)CN2C(=O)NC3(CCOc4ccccc43)C2=O)s1 (centres undefined)	-0.39% (inactive)
CS(=O)(=O)c1ccc(Cl)c(NC(=O)COC(=O)c2ncc(Cl)c(Cl)c2Cl)c1	-16.5% (inactive)
COc1ccc(-n2c(SCC(=O)NCc3ccco3)nnc2-c2c[nH]c3ccccc23)cc1	-8.02% (inactive)
CCOc1cc2[nH]c(=O)n(Cc3ccc(C(=O)NCCCN4CCCC4=O)cc3)c(=O)c2cc1OCC	9.71% (inactive)
O=C(COC(=O)c1c(Cl)cccc1Cl)Nc1cccc(S(=O)(=O)NC2=NCCCCC2)c1	-9.77% (inactive)
CC(=O)c1ccccc1NC(=O)C1CC(=O)N(c2ccc3c(c2)OCCO3)C1 (centres undefined)	-6.21% (inactive)
CC(NCC(=O)Nc1ccccc1C(=O)NC1CC1)c1ccccc1Cl (centres undefined)	26.6% (inactive)
O=C(CN1C(=O)COc2ccccc21)NCCN1CCc2ccccc2C1	9.13% (inactive)
COc1ccccc1OCCNC(=O)C(CCSC)NC(=O)COc1ccccc1 (centres undefined)	0.971% (inactive)
Fc1ccc(NC(=S)N2CCc3[nH]c4ccccc4c3C2)cc1	-0.813% (inactive)
COC(=O)c1cccc(NC(=O)CN2CCC(NC(=O)c3cc(OC)c(OC)c(OC)c3)CC2)c1	-8.24% (inactive)
O=C(COC(=O)C1CC2CCCC(C1)C2=O)NC(=O)c1ccccc1 (centres undefined)	-17.3% (inactive)
C=CCN(CC=C)CCOc1ccccc1[N+](=O)[O-]	6.41% (inactive)
O=C(c1ccco1)N1CCN(C(=O)c2ccc(COc3ccc(F)cc3)o2)CC1	1.11% (inactive)
C=C(C)COc1ccc(-c2nc(N)ncc2-c2ccccc2OC)c(O)c1	-11.9% (inactive)
COc1ccc(C2(C)ON(c3ccccc3C(F)(F)F)C2=O)cc1 (centres undefined)	-4.74% (inactive)
CCOCCCNCc1ccc(OCc2ccc(F)cc2)c(OC)c1	2.04% (inactive)
COc1ccc(NC(=O)CSc2nnc(C3CC3)n2C)cc1S(=O)(=O)N1CCCCC1	-7.07% (inactive)
Cc1nn(-c2ccccc2)c(Cl)c1C(=O)Nc1ccccc1	-28.3% (inactive)
COC(=O)Cc1ccc(OC(=O)C2CCN(S(=O)(=O)c3ccc(OC)c(OC)c3)CC2)cc1	-7.28% (inactive)
O=C(Nc1ccccc1)N1CCN(Cc2ccccc2)CC1	13.1% (inactive)
CCCc1ccc(C(=O)COC(=O)CN2C(=O)NC3(CCCCC3C)C2=O)cc1 (centres undefined)	-19.2% (inactive)
